In PubChem BioAssay (NCI) one finds growth data, which are given here for ten compounds.

Compounds without any hit were thinned out: in the full panel of roughly 83,000, 20% have a hit.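 Testing used 96-well plates and a 48-hour single-concentration exposure. Example: -40 means 40% of the starting cells died.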 Values without a mark were called inactive. Activity calls are given as the source filed them. Rule for the calls: active = growth percent below 10; inactive = the rest.

Some test systems named below: RPMI-8226 leukemia; OVCAR-8 ovarian; OVCAR-5 ovarian; SK-OV-3 ovarian; OVCAR-3 ovarian; HS 578T breast; NCI/ADR-RES ovarian; T-47D breast; BT-549 breast; MDA-MB-435 melanoma; SW-620 colon; MCF7 breast; HCT-116 colon; HCC-2998 colon; KM12 colon; OVCAR-4 ovarian; IGROV1 ovarian.
What all share (assay): NCI-60 one-dose screen, 48 h (100 = growth as untreated, 0 = no growth, -100 = all killed)
What all share (settings): 10 µM unless noted

Regarding `O=[P@@]1(c2ccccc2)O[C@H](COCc2ccccc2)[C@@H](OCc2ccccc2)[C@H](OCc2ccccc2)[C@H]1NCc1ccccc1`, the growth in the test with RPMI-8226 leukemia is 5.97% (active); with OVCAR-8 ovarian, 23.7%; in the test on OVCAR-5 ovarian, 11.8%; with SK-OV-3 ovarian, 41.7%; in the test with OVCAR-3 ovarian, 18.6%; in the test on HS 578T breast, 49.9%. The growth in the test with NCI/ADR-RES ovarian was 12.5%; in the test on T-47D breast, 15.9%; in the test with BT-549 breast it was 4.37% (active); with MDA-MB-435 melanoma, 9.72% (active); in the test with SW-620 colon, 21.6%; in the test with MCF7 breast, 9.59% (active). Moreover, the growth was 8.21% (active) with HCT-116 colon, 38.8% in the test on HCC-2998 colon and 15.3% in the test on KM12 colon.

Turning to `CSc1ccc2c(c1)N(CCC1CCCCN1C)c1ccccc1S2` (centres undefined), the growth was 26.3% in the test on RPMI-8226 leukemia; 69.9% in the test on OVCAR-8 ovarian; 64% with OVCAR-4 ovarian; 81% with SK-OV-3 ovarian; 36.4% with IGROV1 ovarian; 92.3% in the test on OVCAR-3 ovarian. Further, the growth with HS 578T breast is 47.6%; with NCI/ADR-RES ovarian, 65.6%; in the test on BT-549 breast, 67.9%; in the test on MDA-MB-435 melanoma, 42.6%; in the test on SW-620 colon, 75.6%; in the test with MCF7 breast, 5.18% (active). Also, the growth in the test with HCT-116 colon is 42.3%; in the test with HCC-2998 colon, 34.4%; in the test with KM12 colon it was 45%.

Regarding `O=C(Cc1ccccn1)C(F)(F)C(F)(F)C(F)(F)F`, the growth was 100% in the test on RPMI-8226 leukemia; 113% in the test with OVCAR-5 ovarian; 109% with OVCAR-4 ovarian; 109% in the test with SK-OV-3 ovarian; 123% in the test on IGROV1 ovarian; 112% in the test with OVCAR-3 ovarian. In addition, the growth is 102% in the test with HS 578T breast; 104% with NCI/ADR-RES ovarian; 102% in the test on T-47D breast; 127% in the test on BT-549 breast; 113% in the test with MDA-MB-435 melanoma; 109% with SW-620 colon. Further, the growth is 97.3% with MCF7 breast, 104% in the test on HCT-116 colon, 100% in the test on HCC-2998 colon and 135% in the test on KM12 colon.

Turning to `O=C(c1nn(-c2ccc(Cl)cc2)cc1O)n1nc(C(F)(F)F)cc1-c1ccccc1`, the growth was -10.4% (active) with RPMI-8226 leukemia; 58.7% in the test on OVCAR-5 ovarian; 29.2% in the test with OVCAR-4 ovarian; 23.2% in the test with SK-OV-3 ovarian; 34.9% in the test with IGROV1 ovarian; -1.65% (active) in the test on OVCAR-3 ovarian. In addition, the growth in the test with HS 578T breast was 15.8%; in the test on NCI/ADR-RES ovarian, 19.4%; in the test on T-47D breast, 44.9%; with MDA-MB-435 melanoma it was 48.1%; in the test on SW-620 colon, 39.6%; in the test with MCF7 breast, 44%. In addition, the growth with HCT-116 colon is 8.39% (active); in the test on HCC-2998 colon, 43.2%; with KM12 colon, 50.8%.

In the case of `C=CCOc1ccc2c(c1)CC[C@@H]1[C@@H]2CC[C@@]2(C)[C@H]1CC[C@]2(C)O`, the growth is 51.8% with RPMI-8226 leukemia; 75.3% in the test with OVCAR-5 ovarian; 89.4% with OVCAR-4 ovarian; 93.9% with SK-OV-3 ovarian; 104% with IGROV1 ovarian; 111% with OVCAR-3 ovarian. Further, the growth in the test with HS 578T breast is 93%; in the test with NCI/ADR-RES ovarian, 90.5%; in the test with T-47D breast it was 79.9%; in the test on MDA-MB-435 melanoma it was 86.9%; in the test on SW-620 colon, 64.3%; in the test with MCF7 breast it was 117%. For the same compound, the results for the growth in the test on HCT-116 colon, in the test with HCC-2998 colon and in the test on KM12 colon were 94.4%, 94.8% and 58.2%, respectively.

Regarding `OCc1nnn(-c2ccccc2)c1CO`, the growth in the test with RPMI-8226 leukemia is 101%; in the test with OVCAR-5 ovarian, 112%; with OVCAR-4 ovarian it was 99.2%; in the test on SK-OV-3 ovarian, 129%; in the test with IGROV1 ovarian, 108%; in the test with OVCAR-3 ovarian, 117%. Further, the growth in the test on HS 578T breast is 117%; in the test on NCI/ADR-RES ovarian it was 115%; with T-47D breast it was 114%; with BT-549 breast, 157%; with MDA-MB-435 melanoma, 114%; in the test with SW-620 colon, 105%. Moreover, the growth was 106% in the test on MCF7 breast, 105% in the test with HCT-116 colon, 119% in the test with HCC-2998 colon and 116% in the test on KM12 colon.

As for `CSc1nnc(C2=CC(=O)c3ccccc3C2=O)n1-c1ccccc1`, the growth was 72.2% with RPMI-8226 leukemia; 113% with OVCAR-5 ovarian; 99.2% with OVCAR-4 ovarian; 93.7% in the test with SK-OV-3 ovarian; 80.4% in the test with IGROV1 ovarian; 91.6% in the test on OVCAR-3 ovarian. Also, the growth in the test on HS 578T breast was 112%; in the test on NCI/ADR-RES ovarian it was 98%; with T-47D breast it was 78.4%; with BT-549 breast, 92.9%; in the test on MDA-MB-435 melanoma, 96.7%; with SW-620 colon, 92.1%. Also, the growth in the test with MCF7 breast was 94.5%; with HCT-116 colon, 73.8%; in the test on HCC-2998 colon, 85%; in the test on KM12 colon it was 61.5%.

As for `S=C1SCN(Cc2ccccc2)CN1Cc1ccco1`, the growth with RPMI-8226 leukemia is 37.5%; in the test on OVCAR-5 ovarian, 120%; in the test on OVCAR-4 ovarian, 99.9%; with SK-OV-3 ovarian it was 96.2%; in the test on IGROV1 ovarian, 84.4%; with OVCAR-3 ovarian, 75.3%. Moreover, the growth is 109% with HS 578T breast; 99.2% in the test with NCI/ADR-RES ovarian; 59.3% in the test on T-47D breast; 102% with BT-549 breast; 37.8% with MDA-MB-435 melanoma; 41.7% in the test on SW-620 colon. In addition, the growth in the test with MCF7 breast was 18.2%; with HCT-116 colon it was 25.5%; with HCC-2998 colon, 103%; with KM12 colon it was 58.2%.

On to `COc1ccc(/C=C(\C#N)c2ccccc2)cc1`, for which the growth in the test on RPMI-8226 leukemia was 84.7%; in the test with OVCAR-5 ovarian, 92.1%; in the test on OVCAR-4 ovarian, 85.9%; with SK-OV-3 ovarian, 114%; in the test with IGROV1 ovarian it was 87.9%; in the test with OVCAR-3 ovarian, 95.1%. In addition, the growth with HS 578T breast was 85.7%; with NCI/ADR-RES ovarian, 78%; with T-47D breast, 88.6%; in the test on BT-549 breast, 85.4%; in the test on MDA-MB-435 melanoma it was 12%; in the test on SW-620 colon, 71.4%. For the same compound, the values for the growth with MCF7 breast, with HCT-116 colon and in the test with KM12 colon were 103%, 85.4% and 49.2%, respectively.

`NC(N)=NN=c1c(=O)c2ccccc2c1=O`: the growth in the test on RPMI-8226 leukemia is 60.1%; in the test with OVCAR-5 ovarian, 98.9%; in the test with OVCAR-4 ovarian, 103%; in the test with SK-OV-3 ovarian, 98.1%; in the test with IGROV1 ovarian it was 102%; in the test on OVCAR-3 ovarian, 80.6%. Also, the growth was 109% in the test on HS 578T breast; 91.7% with NCI/ADR-RES ovarian; 116% with T-47D breast; 92.3% in the test on BT-549 breast; 12.7% in the test on MDA-MB-435 melanoma; -67% (active) in the test on SW-620 colon. The figures for the growth in the test with HCT-116 colon, in the test with HCC-2998 colon and with KM12 colon were -37.8% (active), 112% and 73.8%, respectively.
